# Test results as given in PubChem BioAssay (NCI).
# About 79,000 compounds went through this panel and 15% of them were active in at least one assay; those are over-represented in the sample as a whole. Values without a mark were called inactive. Activity calls are given as the source filed them. No stated cut-off is given here; in the data, active means growth inhibition above about 70%; inactive means the rest.
# Key:
# [1] = NCI Yeast Anticancer Drug Screen. Data for the rad50 strain (AID 155);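 further: 0% = growth of vehicle-only cultures of the same strain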; conditions: S. cerevisiae rad50 strain growth inhibition; at 50.0 µM; stronger effect = higher value
# Procedure, shortened: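 Yeast carrying a defined DNA repair defect were exposed to test compounds, and growth was compared with vehicle-treated controls to give percent inhibition.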
# [2] = NCI Yeast Anticancer Drug Screen. Data for the mec2-1 strain (AID 157); conditions: S. cerevisiae mec2-1 strain, at 50.0 µM, stronger effect = higher value
# Procedure, shortened: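 Cells of the genetically defined mec2-1 yeast strain are incubated with test compound. Inhibition of growth is calculated against vehicle-treated controls.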
# [3] = NCI Yeast Anticancer Drug Screen. Data for the sgs1 mgt1 strain (AID 161);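 further: 0% = growth of cultures given vehicle only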; conditions: S. cerevisiae sgs1 mgt1 strain, at 50.0 µM, stronger effect = higher value
# Procedure, shortened: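 Mutant yeast exposed to compound; growth scored against vehicle-only wells.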
# [4] = NCI Yeast Anticancer Drug Screen. Data for the cln2 rad14 strain (AID 165);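 further: 0% = growth equal to vehicle treated cultures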; conditions: S. cerevisiae cln2 rad14 strain, at 50.0 µM, stronger effect = higher value
# Procedure, shortened: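 The screen exposed genetically defined yeast (cln2 rad14) to test compounds and scored growth inhibition relative to vehicle-treated controls.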
# [5] = NCI Yeast Anticancer Drug Screen. Data for the bub3 strain (AID 167); conditions: S. cerevisiae bub3 mutant strain, at 50.0 µM, stronger effect = higher value
# Procedure, shortened: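 Compounds were applied to a genetically altered yeast strain carrying a cell-cycle control defect. Growth inhibition was scored against vehicle-treated controls.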
# [6] = NCI Yeast Anticancer Drug Screen. Data for the mlh1 rad18 strain (AID 175); conditions: S. cerevisiae mlh1 rad18 strain growth inhibition; at 50.0 µM; stronger effect = higher value
# Procedure, shortened: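 Compound-treated yeast growth, normalised to vehicle controls. Strain bears defined DNA repair mutations.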
Compound,growth inhibition [1],growth inhibition [2],growth inhibition [3],growth inhibition [4],growth inhibition [5],growth inhibition [6]
CCOP(=O)(OCC)C1=C(P(=O)(OCC)OCC)C(F)(F)C1(F)F,-9.35%,-5%,-6.7%,-13.1%,-0.95%,-6.3%
CNC(=O)Nc1ccc(Cl)cc1C(=O)O,-26.2%,2.45%,-15.7%,-72.2%,-13.7%,-7.45%
COc1cc2c(cc1OC)C(Cl)C(c1ccc(Cl)c(Cl)c1)=C2Cl (stereo not given),-0.65%,14.2%,-4.6%,-0.25%,-4.15%,-5.05%
O=C1C(=O)N(CN2CCCCC2)c2ccccc21,10.4%,-40.9%,26.4%,10.9%,22.4%,17.9%
COc1ccc2c(c1CCl)C(=O)OC2,13.6%,-9.1%,-2.05%,-20.6%,12.2%,-1.05%
CC(=O)O[C@H]1CC[C@]2(C)C3CC[C@]4(C)C([C@H](C)CCCC(C)C)CCC4[C@]3(/C=N/O)n3c(=O)n(-c4ccccc4)c(=O)n3[C@]2(/C=N\O)C1 (stereo not given in full),28%,35.2%,28.8%,9.7%,38.9%,45.4%
CCCCCCCCCCCCCCC1CC(=O)OC1=O (stereo not given),-22.6%,-30.1%,-9.55%,0.5%,-10.8%,-31.8%
CC(C)(C)OC(=O)Cn1ncn(NC(=O)Cc2ccccc2)c1=S,-27.6%,-23.9%,1.05%,-37.2%,-33.5%,-15.7%
CC(=O)[O][Ga]([Br])[O]C(C)=O,6.3%,11.8%,12.3%,14.4%,15.7%,0.5%
CCCCCCC(=O)/C=C/c1ccccc1OCOC,-3.35%,-9.8%,4.6%,-13.7%,-18.9%,-4.45%
c1csc(C2N3CCN(CC3)C(c3cccs3)N3CCN2CC3)c1 (stereo not given),-1.6%,-16.7%,23.8%,10.1%,-5.25%,3.1%
CCCCN(CCCC)CC(O)c1cc(-c2ccc(Cl)c(Cl)c2)nc2c(Cl)cc(Cl)cc12 (stereo not given),28.3%,31.1%,-15.7%,11.6%,-15.5%,-11.8%
CC(=O)OC1C(NC(=O)OCc2ccccc2)CC(NC(=O)OCc2ccccc2)C(O)C1O (stereo not given),34.4%,-12.5%,5.4%,-10.1%,-1.9%,4.9%
COc1ccc(/C=C2\N=C(c3ccccc3)OC2=O)c(OC)c1C,-6.1%,-4.9%,-1.65%,-60.4%,1.9%,-9.95%
CCC1C(C#N)(C#N)C1(C#N)C#N,-4.7%,21.8%,7.45%,0.35%,1.45%,12.2%
Cn1cnc([N+](=O)[O-])c1Sc1ccccc1N,-7.3%,-4.15%,0.45%,18.6%,-15.7%,-2.5%
CSc1ccc(NC(=O)Nc2cc(C)ccn2)cc1,5.8%,-11.1%,-45.7%,-37.8%,-61%,10.6%
C=C1C(=C)C2C=CC1C1C3C(c4ccccn4)=NN=C(c4ccccn4)C3C21 (stereo not given),54.4%,66.2%,68.8%,74.5% (active),66.6%,62.5%
CCCCCC/C=C/CCCCCCCc1cccc(OC)c1 (tested in a mixture with another compound),3.85%,-5.9%,3.6%,-14.7%,1.25%,12.1%
Cc1cc(C)c(C)c(CC(C)(COS(C)(=O)=O)COS(C)(=O)=O)c1C,8.6%,11%,27.1%,39.2%,5.85%,28.1%

Compound,growth inhibition [1],growth inhibition [2],growth inhibition [3],growth inhibition [4],growth inhibition [5],growth inhibition [6]
O=C(/C=C/c1ccccn1)c1ccc(Cl)cc1,22.1%,10.7%,24.1%,16.9%,22.4%,13.1%
Nc1ccccc1OCCOCCOc1ccccc1N,-31.9%,-2.65%,-8.45%,45.4%,14.9%,-10.5%
Nc1nc2nc3c(nc2c(=O)[nH]1)CN(c1ccc(C(=O)O)cc1)C3=O,19.4%,5.6%,-5.05%,-7.45%,14.7%,11.4%
Nc1ccc(S(=O)(=O)CCO)cc1,1.1%,-7.5%,4.65%,4.45%,-5.6%,3.6%
N#CC(O)CCOCc1ccccc1 (stereo not given),9%,-10.1%,-5.45%,-18.9%,-5%,-14.2%
Cc1ccc(C(=O)C2CC2c2ccccc2)cc1 (stereo not given),6.05%,-1.9%,-13.7%,-38%,-0.95%,-7%
NNC(=O)C(O)C(O)C(=O)NN (stereo not given),8.5%,-6.8%,-20.2%,46.6%,-8.05%,-8.1%
C=C(C)c1nn(-c2ccccc2)c2c1C(=O)CC(C)O2 (stereo not given),-12.2%,-26.2%,1.8%,29.2%,-7.45%,8.5%
Cc1cccc(C(=O)NN)c1,-4.15%,10.2%,-20.2%,-5.4%,-0.2%,-5.95%
Cc1cc2c(cc1C)NC1=C(N2)OC(c2ccc(C3OC4=C(Nc5cc(C)c(C)cc5N4)C3=O)cc2)C1=O (stereo not given),32.2%,14.8%,9.95%,16.5%,0.75%,29.6%
CCN(CC)CCC(=O)Nc1cc(OC)cc2cccnc12,10.7%,10.5%,6.25%,-21.1%,-19.4%,-8.1%
CN1CCCC2C(c3ccccc3)C(C3=NCCCC3)C(c3ccccc3)CC21 (stereo not given),-18.9%,-3.2%,-23.1%,-28.6%,-64.9%,-60.4%
C/C(=N\N=P(c1ccccc1)(c1ccccc1)c1ccccc1)c1ccccc1,5.15%,-6.5%,9.35%,-1.4%,2.6%,-14.3%
O=C(N/N=C\c1ccc2c(c1)OCO2)c1ccc2c(c1)OCO2,0.7%,0.05%,1.85%,-15.2%,5.05%,0.55%
O=C1CSC2=NC3=C(CSC/C3=C\c3ccccc3)C(c3ccccc3)N12 (stereo not given),14.4%,11.5%,21.2%,35.8%,21%,-25.6%
N=c1nccnn1O,6.45%,13.2%,-8.2%,10.4%,-6.5%,3.95%
COC(=O)C1CCC(=O)N1Cc1csc(-c2ccccc2)n1 (stereo not given),-12.1%,-6.95%,-6.8%,-24.7%,-14.8%,-11.8%
c1ccc(-c2n[nH]c(-c3[nH]nc(-c4ccccc4)c3-c3ccccc3)c2-c2ccccc2)cc1,-12.2%,15.3%,-12%,5.15%,7.35%,8.2%
COc1cc(CC2COC(=O)C2Cc2ccc(O)c(OC)c2)ccc1O (stereo not given),-4.85%,12.1%,0.35%,-15.8%,22.4%,6.4%
CCCc1cc(=O)oc2c3c(c4c(c12)OC(C)(C)CC4)O[C@H](C)C(C)C3O (stereo not given in full),24.8%,11.6%,11.6%,26.1%,47.6%,35%
